Assay results taken from PubChem BioAssay.
Calls of active or inactive are those of the source. Unless noted, the rule behind the calls is not given here.

Key:
[1] = HepG2 liver cancer cell viability effects, profiling panel, resazurin fluorescence, 24 h, PK04 Diversity Set (AID 1172); conditions: higher = more signal; note: test concentration not given here
[2] = basal S. cerevisiae growth modulation, no modifier, primary screen, OD600, strain BY4716, 24 h, basal condition (AID 1173); conditions: OD600, 24 h, higher = more signal, called active from +8 up or from −8 down
[3] = MM1S myeloma cell viability, profiling panel, resazurin fluorescence, basal, 24 h, PK04 Diversity Set (AID 1174); conditions: higher = more signal, called active from +8 up or from −8 down;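 note: MM1S multiple myeloma cell line; test concentration not given here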
[4] = target: Dihydroorotate dehydrogenase (quinone), mitochondrial (Plasmodium falciparum (isolate 3D7)) (UniProt Q08210); experiment: PfDHODH enzyme inhibitors, primary screen, biochemical, C-terminal His tag, absorbance 600 nm (AID 1175); conditions: DCIP absorbance 600 nm, higher = more signal, called active from +8 up or from −8 down;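 note: recombinant parasite enzyme with a five histidine tag at its C terminus; test concentration not given here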
[5] = P. aeruginosa biofilm formation inhibitors, primary screen, strain PAO1, LB-PBS medium, absorbance 600 nm (AID 1176); note: test concentration not given here; conditions: P. aeruginosa PAO1 growth/biofilm, A600, 12 h; higher = more signal
[6] = S. cerevisiae RM11-1a growth modifiers, primary screen, strain RM11-1a, OD600, basal, 24 h (AID 1177); conditions: OD600, 24 h, higher = more signal, called active from +8 up or from −8 down;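 note: cultures grown under basal conditions with no added stressor; test concentration not given here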
[7] = E. coli acrAB mutant growth effects, primary screen, E. coli filamentation inducers, strain DRC39, OD650, 24 h (AID 1178); conditions: higher = more signal, called active from +8 up or from −8 down;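 note: growth measured as culture turbidity by optical density at 650 nm; test concentration not given here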
[8] = E. coli acrAB mutant growth effects, primary screen, E. coli filamentation inducers, strain DRC39, OD650, 48 h (AID 1179);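 note: screen aims at cell division blockers that make cells filament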; conditions: E. coli DRC39 delta-acrAB growth, higher = more signal, called active from +8 up or from −8 down
[9] = RPMI8226 myeloma cell viability, profiling panel, resazurin fluorescence, basal, 24 h, PK04 Diversity Set (AID 1180); conditions: higher = more signal;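 note: RPMI8826 multiple myeloma cell line at 5000 cells per well; test concentration not given here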
[10] = target: E3 ubiquitin-protein ligase XIAP (Homo sapiens) (UniProt P98170); experiment: XIAP binders, primary screen, biophysical, small-molecule microarray, fluorescence 635 nm (AID 1181); conditions: small-molecule microarray binding, higher = more signal;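 note: score merges 667 nm emission and signal to noise over triplicate slides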
E3 ubiquitin-protein ligase XIAP (Homo sapiens), sequence (P98170 whole entry, looked up): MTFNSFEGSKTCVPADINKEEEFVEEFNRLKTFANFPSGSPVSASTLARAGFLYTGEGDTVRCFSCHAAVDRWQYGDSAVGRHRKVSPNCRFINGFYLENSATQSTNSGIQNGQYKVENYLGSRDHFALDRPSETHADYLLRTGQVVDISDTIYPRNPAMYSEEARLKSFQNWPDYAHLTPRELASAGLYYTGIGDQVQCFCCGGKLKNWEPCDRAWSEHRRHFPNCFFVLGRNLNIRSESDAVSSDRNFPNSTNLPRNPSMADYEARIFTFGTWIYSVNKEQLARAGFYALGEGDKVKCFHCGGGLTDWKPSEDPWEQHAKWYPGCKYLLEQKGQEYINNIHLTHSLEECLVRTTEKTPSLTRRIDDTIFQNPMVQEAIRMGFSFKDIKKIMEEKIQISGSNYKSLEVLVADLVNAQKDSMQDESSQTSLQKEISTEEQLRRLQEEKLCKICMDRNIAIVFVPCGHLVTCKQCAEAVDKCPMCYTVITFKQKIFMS

Dihydroorotate dehydrogenase (quinone), mitochondrial (Plasmodium falciparum (isolate 3D7)), sequence (Q08210 whole entry, looked up): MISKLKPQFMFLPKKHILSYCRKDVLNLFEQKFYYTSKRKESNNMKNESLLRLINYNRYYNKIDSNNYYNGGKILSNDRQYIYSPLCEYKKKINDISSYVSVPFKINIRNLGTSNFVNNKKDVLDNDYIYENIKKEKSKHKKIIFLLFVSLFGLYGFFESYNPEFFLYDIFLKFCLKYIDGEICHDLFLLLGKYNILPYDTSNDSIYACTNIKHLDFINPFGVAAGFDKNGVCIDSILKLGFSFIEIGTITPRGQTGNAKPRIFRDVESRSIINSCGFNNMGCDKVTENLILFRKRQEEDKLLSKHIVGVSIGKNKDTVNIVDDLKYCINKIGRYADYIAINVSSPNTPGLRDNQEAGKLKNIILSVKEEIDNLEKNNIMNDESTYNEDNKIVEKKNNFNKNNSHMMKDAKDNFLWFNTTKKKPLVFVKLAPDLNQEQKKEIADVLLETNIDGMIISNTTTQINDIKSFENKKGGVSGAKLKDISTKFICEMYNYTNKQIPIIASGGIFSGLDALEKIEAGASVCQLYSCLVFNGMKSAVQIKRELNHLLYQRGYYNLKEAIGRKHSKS

SMILES	z-score [1]	z-score [2]	z-score [3]	composite z-score [4]	z-score [5]	z-score [6]	z-score [7]	z-score [8]	z-score [9]	composite z-score [10]
COC(=O)[C@@]1(Cc2ccc(F)cc2)[C@H]2c3cc(C(=O)N(C)C)n(CCF)c3C[C@H]2CN1C(=O)c1ccccc1	0.0085	0.0276 (inactive)	-0.182 (inactive)	-0.54 (inactive)	0.7 (inactive)	-0.5 (inactive)	0.783 (inactive)	0.459 (inactive)	0.034	0.179
CO[C@H]1O[C@H](CO)[C@@H](OC(=O)Nc2ccccc2)[C@@H]2OC(=O)[C@@H](Cc3ccccc3)C/C=C/C[C@H](Cc3ccccc3)C(=O)O[C@@H]12	-0.472	0.153 (inactive)	-2.22 (inactive)	-1.38 (inactive)	0.0126 (inactive)	1.04 (inactive)	-0.409 (inactive)	0.582 (inactive)	-0.381	0.381
C=CCOC(=O)[C@H]1[C@@H]2C(=O)O[C@@H](c3ccccc3)[C@@H](c3ccccc3)N2[C@@H](c2ccc(OCCOC(=O)[C@H]3C[C@H]4C(=O)NCC(=O)N4[C@H]3c3cccc(OCCO)c3)cc2)[C@]12C(=O)Nc1ccc(I)cc12	-0.199	1.18 (inactive)	0.265 (inactive)	0.603 (inactive)	1.88 (inactive)	1.5 (inactive)	-0.274 (inactive)	0.765 (inactive)	0.973	0.0431
COC(=O)[C@]1(Cc2ccccc2N=[N+]=[N-])N=C(c2ccc(OCCCO)cc2)O[C@@H]1c1ccccc1CN=[N+]=[N-]	-4.43	1.24 (inactive)	-8.15 (active)	1.71 (inactive)	1.16 (inactive)	1.94 (inactive)	-0.307 (inactive)	-0.609 (inactive)	-7.07	-0.0277
COC(=O)C[C@H]1O[C@]2(C(=O)N(C)c3ccccc32)[C@@H](C)[C@@H]1[Si](C)(C)c1ccccc1	1.45	-2.07 (inactive)	0.317 (inactive)	-0.343 (inactive)	-1.24 (inactive)	-0.136 (inactive)	0.709 (inactive)	-0.106 (inactive)	1.22	0.135
COC(=O)[C@@]1(Cc2ccc(F)cc2)[C@H]2c3cc(C(=O)N4CCCC4)n(Cc4ccc(C(F)(F)F)nc4)c3C[C@H]2CN1C(=O)c1ccccc1	-0.213	1.12 (inactive)	-1.23 (inactive)	-0.456 (inactive)	-0.691 (inactive)	1.09 (inactive)	-0.83 (inactive)	0.0871 (inactive)	-1.11	0.153
C=CC[C@]1(C(=O)NCCN2CCOCC2)N=C(c2ccc(OCCCO)cc2)O[C@H]1c1ccccc1	0.543	-0.916 (inactive)	0.635 (inactive)	0.507 (inactive)	0.509 (inactive)	-0.548 (inactive)	-0.0082 (inactive)	-0.864 (inactive)	0.749	-0.0351
CN(C)CCCCNC(=O)[C@H]1C[C@H]2C(=O)N[C@@H](CCCCN(C)C)C(=O)N2[C@H]1c1ccc(O)cc1	0.828	-1.95 (inactive)	0.419 (inactive)	0.245 (inactive)	0.655 (inactive)	-1.52 (inactive)	1.12 (inactive)	1.67 (inactive)	1.82	-0.127
COC(=O)C(CC#Cc1ccc2c(c1)[C@]1(C(=O)N2)[C@H](C(=O)N2CCN(c3ncccn3)CC2)[C@H]2C(=O)O[C@H](c3ccccc3)[C@H](c3ccccc3)N2[C@@H]1c1ccc(O)cc1)C(=O)OC	-0.146	0.586 (inactive)	0.235 (inactive)	-15.3 (active)	1.67 (inactive)	1.25 (inactive)	0.167 (inactive)	0.26 (inactive)	-1.47	0.309
CCCN1C(=O)[C@@]2(c3ccc([N+](=O)[O-])cc3)CC(=O)N(C3CCCCC3)[C@@H]2c2ccc(CO)cc21	-0.225	1.88 (inactive)	-0.674 (inactive)	-24.3 (active)	0.944 (inactive)	1.89 (inactive)	0.197 (inactive)	-1.27 (inactive)	-0.606	-0.0773
CC1CC/C=C\[C@H]2OC34C=CCN(CCN5CCOCC5)C(=O)[C@H]3N(C(CO)C(C)C)C(=O)[C@@H]4C2C(=O)O1 (stereo not given in full)	-0.137	0.183 (inactive)	-0.885 (inactive)	-3.11 (inactive)	-0.869 (inactive)	-0.459 (inactive)	0.332 (inactive)	0.365 (inactive)	-0.465	-0.0172
C=CC[C@H](O)c1ccc(O)c(F)c1	-0.632	-2.36 (inactive)	-0.711 (inactive)	-0.0056 (inactive)	0.131 (inactive)	-0.498 (inactive)	0.117 (inactive)	0.0282 (inactive)	-0.0926	-0.0088
O=C1O[C@H](c2ccccc2)[C@H](c2ccccc2)N2[C@H]1[C@@H](C(=O)O)[C@]1(C(=O)Nc3ccc(C#CC4(O)CCCCCC4)cc31)[C@H]2c1ccccc1OCCO	1.15	-1.72 (inactive)	-0.65 (inactive)	-2.25 (inactive)	-0.645 (inactive)	3.22 (inactive)	0.703 (inactive)	0.732 (inactive)	0.305	-0.0666
COCCOC(=O)N1C(=O)[C@@]2(c3cc(C#CCNC(N)=O)ccc31)[C@H](c1ccccc1OCCO)N1[C@H](c3ccccc3)[C@H](c3ccccc3)OC(=O)[C@H]1[C@@H]2C(=O)N1CCCCCCC1	0.875	1 (inactive)	0.723 (inactive)	-0.321 (inactive)	2.91 (inactive)	1.09 (inactive)	-0.256 (inactive)	-0.276 (inactive)	-0.55	-0.0143
CN1C(=O)C2C=CC(C(O)c3cccs3)N(N(c3ccccc3)c3ccccc3)C2C1=O (stereo not given)	-0.428	0.754 (inactive)	-1.13 (inactive)	0.656 (inactive)	0.419 (inactive)	0.567 (inactive)	-0.483 (inactive)	0.0156 (inactive)	-0.985	0.462
COc1ccc([Si](C)(C)[C@@H]2[C@@H](CC(=O)N(CCO)Cc3ccccc3)O[C@]3(C(=O)N(Cc4cccc(I)c4)c4ccccc43)[C@H]2C)cc1	-2.2	-0.142 (inactive)	-3.25 (inactive)	0.704 (inactive)	1.51 (inactive)	2.64 (inactive)	-0.335 (inactive)	-0.795 (inactive)	-2.96	0.236
O=C1NC(=O)C2C1C=CC(C(O)C(c1ccccc1)c1ccccc1)N2Nc1ccccn1 (stereo not given)	-0.187	-0.639 (inactive)	-0.408 (inactive)	1.72 (inactive)	0.916 (inactive)	0.419 (inactive)	-0.156 (inactive)	-0.284 (inactive)	0.261	0.417
CCCCC(=C=CC[C@@H](O)c1ccccc1OCCO)C[C@@H](O)c1ccccn1	0.687	-1.72 (inactive)	0.538 (inactive)	-7.64 (inactive)	0.354 (inactive)	-0.506 (inactive)	1.04 (inactive)	0.52 (inactive)	0.805	-0.287
CCOC(=O)C1=CCC(c2ccncc2)N(S(=O)(=O)c2ccc(C)cc2)C1 (stereo not given)	-0.226	-0.867 (inactive)	-1.14 (inactive)	-1.2 (inactive)	-0.433 (inactive)	-0.364 (inactive)	-0.0978 (inactive)	0.737 (inactive)	-1.25	-0.197
C=C1C(=O)C=C2CN(C(=O)c3ccccc3)[C@@](Cc3ccc(F)cc3)(C(=O)OC)[C@@H]12	-6.48	-11.8 (active)	-9.98 (active)	-1.67 (inactive)	0.439 (inactive)	-2.19 (inactive)	0.322 (inactive)	-1.8 (inactive)	-7.28	0.154
C=CCOC(=O)[C@H]1[C@@H]2C(=O)O[C@@H](c3ccccc3)[C@@H](c3ccccc3)N2[C@@H](c2ccc(OCCOC(=O)[C@@H]3C[C@@H]4C(=O)N[C@@H](Cc5ccccc5)C(=O)N4[C@@H]3c3ccc(O)cc3)cc2)[C@]12C(=O)Nc1ccc(I)cc12	-0.654	2.3 (inactive)	-1.06 (inactive)	0.684 (inactive)	2.75 (inactive)	2.92 (inactive)	-0.588 (inactive)	-0.508 (inactive)	-0.721	0.349
COc1cc(CO)cc(I)c1O[C@H]1C=C(C(=O)NCCO)C[C@@H](N(CCN2CCOCC2)C(=O)C2CCCO2)[C@@H]1O (stereo not given in full)	0.687	-0.371 (inactive)	-0.202 (inactive)	0.826 (inactive)	-0.365 (inactive)	0.772 (inactive)	2.09 (inactive)	1.21 (inactive)	0.716	-0.117
COc1cccc(C)c1NC(=O)O[C@H]1[C@H](OC(=O)Nc2ccccc2)[C@@H](OC(=O)Nc2ccccc2)[C@@H](OC)O[C@@H]1CO	-2	0.748 (inactive)	-3.79 (inactive)	-0.0526 (inactive)	1.28 (inactive)	2.78 (inactive)	0.655 (inactive)	-0.667 (inactive)	-2.85	0.06
